# From PubChem
# Rows were chosen to be rich in hits. Some 7.5% of all compounds tested hit in one or more screens of this group.
# NPC1 prom act: NPC1 promoter activation; Huh7 NPC1 promoter luciferase reporter, 24 h; Potency, µM (series often up to 9.22 µM), actives largely listed as activators; actives 2.4% (n = 320,000); further: nearly all actives have a fitted effect of over 60% in size
#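 Luminescence from an NPC1 promoter-driven luciferase reporter in stably transfected Huh7 cells was measured after 24 h compound treatment at 37 °C, followed by 10 min ambient incubation with luciferase detection reagent.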
# Rab9 promoter act: activates the Rab9 promoter. Huh7 Rab9 promoter-luciferase reporter, luminescence, 24 h. actives 2.8% (n = 320,000). AID 485297. Potency, µM (top dose mostly 9.22 µM), most hits filed as activators; further: nearly all actives have a fitted effect of over 60% in size
#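 Luciferase signal after 10 min detection reagent at ambient indicates Rab9 promoter upregulation; stably transfected Huh7 cells were treated 24 h with compound in DMSO at 37 °C, 5% CO2.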
# ELG1 genotox: genotoxicity induction in ELG1-luciferase HEK293T cells; Potency, µM (top dose mostly 46 µM), most hits filed as activators; actives 1.3% (n = 330,000); HEK293T ELG1-luciferase reporter, luminescence, 16 h; AID 504466; further: nearly all actives have a fitted effect of over 60% in size
#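 DMSO vehicle served as control against compound-treated ELG1-luciferase HEK293T cells; exposure lasted 16 hr at 37 °C and 5% CO2, followed by ONE-Glo luminescence detection after 30 min.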
# SMN2 splice enh: increases expression of the SMN2 splice variant; HEK293 SMN2-luciferase splicing reporter, luminescence, 30-36 h; Potency, µM (highest dose often 46.1 µM), actives largely listed as activators; actives 2.8% (n = 210,000); AID 1458; further: nearly all actives have a fitted effect of over 55% in size
#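 HEK293 cells carry an SMN2 […]–luciferase reporter in which exon 7 inclusion puts luciferase in frame. Cells were plated 10-12 h before compound addition, then incubated 30-36 h at 37C. ONE-Glo luminescence was read; sodium butyrate at 4.5 mM final served as control.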
# FLuc modulator: firefly luciferase modulation, counter-screen for miR-21 project; Potency, µM (highest dose often 57.5 µM), most hits filed as inhibitors; P08659; purified FLuc, Km substrates, luminescence inhibition; actives 6.9% (n = 360,000); AID 588342; further: nearly all actives have a fitted effect of over 55% in size
# Target sequence (P08659 whole entry, looked up): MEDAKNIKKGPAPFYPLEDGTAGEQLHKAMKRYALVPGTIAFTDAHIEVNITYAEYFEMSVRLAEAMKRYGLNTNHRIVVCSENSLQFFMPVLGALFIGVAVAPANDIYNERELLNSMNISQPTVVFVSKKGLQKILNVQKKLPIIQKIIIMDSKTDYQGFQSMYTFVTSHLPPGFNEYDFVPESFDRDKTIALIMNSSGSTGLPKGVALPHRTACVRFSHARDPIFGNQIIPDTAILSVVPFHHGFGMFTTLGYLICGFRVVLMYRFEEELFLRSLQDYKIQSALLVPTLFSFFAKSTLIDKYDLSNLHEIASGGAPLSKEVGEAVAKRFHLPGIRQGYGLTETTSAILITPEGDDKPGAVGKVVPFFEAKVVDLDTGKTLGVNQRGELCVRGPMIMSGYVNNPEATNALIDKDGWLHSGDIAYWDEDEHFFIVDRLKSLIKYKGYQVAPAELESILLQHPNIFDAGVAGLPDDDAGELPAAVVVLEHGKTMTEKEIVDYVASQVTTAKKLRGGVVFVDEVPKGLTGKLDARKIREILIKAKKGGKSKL
#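 Biochemical qHTS of compounds, final roughly 60 µM downward over six points, against 10 nM purified firefly luciferase using Km concentrations of substrates (10 uM D-luciferin, 10 uM ATP) in Tris acetate pH 7.5 buffer; luminescence output.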
# KinaseGlo FLuc: counter-screen: inhibitors of Kinase-Glo firefly luciferase; Q27757; Kinase-Glo luciferase, ATP luminescence, 8 min; Potency, µM (doses to about 38.3 µM), usual class: inhibitors; actives 0.28% (n = 200,000); AID 1379; further: nearly all actives have a fitted effect of over 60% in size
#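 Inhibition of Kinase-Glo luciferase light generation was assessed at 10 uM ATP in pH 7.2 imidazole buffer, with luminescence measured after eight minutes at ambient temperature.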
# Numbers stand for hits; 0 = inactive; ? = inconclusive; - = no result given; [ ] = another dose, or the depositor's remark. The call rests on the fitted dose curve; in most records, active means well fitted curve in the direction sought with a large enough effect; inconclusive means small, poorly fitted or top-dose-only effect, or another doubt; inactive means no such curve, though single readings can be large; an effect the other way counts as inactive or inconclusive.
SMILES,NPC1 prom act,Rab9 promoter act,ELG1 genotox,SMN2 splice enh,FLuc modulator,KinaseGlo FLuc
CC(=O)c1ccc2c(c1)C1C=CCC1C(C(=O)O)N2 (stereo not given),0,0,0,0,?,0
Cc1ccsc1/C=N/Nc1nc2ccccc2[nH]1,2.51µM,2.51µM,?,11.2µM,3.38µM,0
Cc1cccc(-c2ccc3ncnc(N(C)Cc4ccco4)c3c2)c1,0,0,-,-,?,-
CCc1sc(C(=O)N2CCc3ccccc32)cc1C,1.1µM,0.35µM,1.8µM,8.9µM,1.9µM,11µM
Cc1cccc(NC(=O)c2c(C)cc(C)nc2SCC(=O)Nc2c(C)cc(C)cc2C)c1,-,-,-,-,0,-
Cc1cccc([N+](=O)[O-])c1NC(=O)CSc1nnc2ccccn12,0,0,0,-,-,-
CC(C)(C)c1ccc(OCc2nc3ccccc3n2CCOc2ccccc2)cc1,-,-,-,0,0,-
Cc1cc(=O)oc2cc(O[C@@H]3O[C@H](CO)[C@@H](O)[C@H](O)[C@H]3O)ccc12,0,0,0,-,0,-
COc1ccc(/C=C/C(=O)OCC(=O)Nc2cc(S(=O)(=O)N(C)C)ccc2Cl)cc1,0,0,0,0,12µM,0
Cc1cc(C(=O)N/N=C/c2cccc(Cl)c2Cl)no1,?,?,21µM,0,11µM,0
c1ccc(-c2ccc(-c3nc(-c4ccncc4)no3)cc2)cc1,?,0.14µM,1.6µM,?,0.6µM,0
CC1CCN(Cc2c(O)ccc3c(=O)c(-c4cccc(Cl)c4)c(C(F)(F)F)oc23)CC1,-,-,-,0,0,-
Cc1cc2[nH]c(=O)cc(-c3ccccc3)n2n1,?,?,?,-,9.53µM,-
Nc1nonc1C(=O)N/N=C\c1cc2c(cc1Cl)OCO2,0,0,0,-,?,-
Cc1cc(C)c(C(=O)/C=C/c2ccc3c(c2)OCO3)c(=O)[nH]1,0,0,0,-,0,0
COC(=O)C(OC(=O)c1ccccc1)C(C)Br (stereo not given),0,0,0,-,0,-
CN1CCN(S(=O)(=O)c2cccc(C(=O)NCCOc3ccccc3F)c2)CC1,0,0,0,-,0,-
COC(=O)C1=C(C)N(Cc2ccccc2)C(=NCc2ccco2)N[C@H]1c1ccc(Br)cc1,-,-,-,-,0,-
COc1cc(C)ccc1OCC(=O)NC1CCCCCC1,?,?,?,-,17µM,-
O=C(NC(=S)Nc1cc([N+](=O)[O-])ccc1O)c1cccnc1,0,?,0,0,16.9µM,0
CC(C)(C)c1cc(C(=O)N/N=C/c2ccc(-c3ccccc3[N+](=O)[O-])o2)n[nH]1,0,0,0,-,21µM,-
O=C(c1ccc(F)cc1)N1CCCC(C(=O)N2CCc3ccccc3C2)C1 (stereo not given),0,0,0,-,0,-
CCC(=O)Nc1nc2cc(OC)ccc2s1,2.2µM,1.4µM,?,?,12µM,0
COC(=O)C(C)Oc1ccc(-c2nccc(-c3ccccn3)n2)cc1 (stereo not given),0,0,0,-,19µM,-
Cc1cc(C(=O)NNC(=S)NC(=O)/C=C/c2ccccc2Cl)n[nH]1,0,0,0,0,24µM,0
SMILES,NPC1 prom act,Rab9 promoter act,ELG1 genotox,SMN2 splice enh,FLuc modulator,KinaseGlo FLuc
Cn1c(=O)oc2cc(S(=O)(=O)NCCC(=O)Nc3ccc(F)cc3F)ccc21,-,-,-,0,0,-
COc1ccc(NC(=O)Cn2cnc3ccc(S(=O)(=O)N4CCC(C)CC4)cc3c2=O)cc1Cl,-,-,-,0,0,-
Clc1ccc(COn2nnc3ccccc32)c(Cl)c1,-,-,-,?,3.79µM,0
CC(C)(C)c1ccc(C(=O)NCCc2csc3nc(-c4ccccc4F)nn23)cc1,-,-,-,-,12µM,-
COc1ccc(-c2nc(-c3ccccc3)oc2Nc2c(C)cccc2C)cc1,-,-,-,0,-,0
Cc1ccc(NC(=O)COc2cccc3c2OC(C)(C)C3)c(O)c1,0,0,0,-,?,-
O=C(CC1(CC(=O)N2CCOCC2)CCCC1)Nc1ccc(F)cc1,-,-,0,-,-,-
C=C(C)CN=c1scc(C)n1/N=C/c1ccco1,0,0,0,0,0,0
CC(C)c1c(C(=O)N/N=C/c2ccc(C(F)(F)F)cc2)nnn1-c1nonc1N,0,0,0,-,17µM,-
COc1ccc(/C=C/C(=O)Oc2ccc(/C=N/NC(=O)COc3c(C)cccc3C)cc2)cc1,0,0,0,?,0,0
CCn1c(C(=O)NCCc2ccc(OC)c(OC)c2)cc2sc(Cl)cc21,-,-,-,0,?,-
CN1CCN(Cn2cc(/C=C/C(=O)c3ccccc3)c3ccccc32)CC1,?,2.8µM,?,0,2.4µM,0
CCc1c(C)sc(NC(=O)c2cc(C)no2)c1C#N,0,0,0,0,13µM,0
COc1ccc(C(=O)N2CCN(C(=O)c3cc(OC)c(OC)c(OC)c3)CC2)cc1,0,0,0,0,0,0
COc1ccc2cc(C(=O)N/N=C/c3sc4ccccc4c3O)ccc2c1,0,0,?,0,13µM,0
CCOc1ccc(N/C=C/C(=O)c2ccc(C)cc2)c([N+](=O)[O-])c1,1.4µM,?,?,?,1.3µM,0
Cc1ccc2c(c1)c1nnc(SCC(=O)N3CCCc4ccccc43)nc1n2CC(=O)O,3.5µM,3.5µM,?,-,6.7µM,10µM
COc1ccc(/C=C2\SC(=S)N(Cc3cccnc3)C2=O)cc1C,0,0,0,0,5.4µM,0
